Only a selection was taken, and hits are over-represented in it overall.
AmpC inh detg – AmpC beta-lactamase inhibition with detergent present; Potency, µM (top dose mostly 114 µM), usual class: inhibitors; P00811; AmpC hydrolysis of nitrocefin, absorbance 480 nm, 0.01% Triton; 0.041% of 370,000 active; further: nearly all actives have a fitted effect of over 25% in size
Target sequence (P00811 whole entry, looked up): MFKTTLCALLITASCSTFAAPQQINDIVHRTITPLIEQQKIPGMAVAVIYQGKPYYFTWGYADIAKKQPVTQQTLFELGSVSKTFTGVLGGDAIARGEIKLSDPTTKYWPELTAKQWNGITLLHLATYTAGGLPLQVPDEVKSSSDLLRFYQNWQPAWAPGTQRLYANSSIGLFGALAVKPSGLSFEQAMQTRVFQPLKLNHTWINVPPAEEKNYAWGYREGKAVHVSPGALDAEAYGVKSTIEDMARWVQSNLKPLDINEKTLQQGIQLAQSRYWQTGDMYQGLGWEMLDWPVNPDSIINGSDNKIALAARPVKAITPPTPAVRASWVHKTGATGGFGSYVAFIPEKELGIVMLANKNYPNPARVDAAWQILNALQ
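AmpC (5.3 nM in the dispensed reagent) in 20 mM phosphate pH 7.0 with 0.01% (detergent screen) or 0.0001% Triton X-100 was preincubated with compounds for 15 min at room temperature. Nitrocefin was then added from an 800 uM solution, and hydrolysis was followed at 480 nm.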
AmpC inh no detg – inhibitors of E. coli AmpC beta-lactamase without detergent; Potency, µM (series often up to 57.1 µM), hits mostly inhibitors; AmpC nitrocefin hydrolysis, absorbance 480 nm, 0.0001% Triton; 0.52% of 330,000 active; P00811; AID 485341; further: nearly all actives have a fitted effect of over 20% in size
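20 mM phosphate pH 7.0 + 0.01% (detergent screen) or 0.0001% Triton X-100; 5.3 nM AmpC reagent; cpd preinc 15 min RT; nitrocefin (800 uM stock) to start; A480 q20 s × 4 min; Activity was normalised to no-enzyme and no-compound control wells.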
Shiga toxin inh – blocks Shiga toxin action in Vero cells; Vero cells, Shiga toxin protein synthesis inhibition reporter; inhibition, % at 38.7 µM; 9.2% of 290,000 active; AID 2315; in the data active means inhibition mostly above about 28%, no sharp cut-off; inactive means mostly below about 43%
NS1 inh – inhibitors of influenza NS1 protein function | Potency, µM (top dose mostly 46.1 µM) | 0.4% of 270,000 active; calls by dose curve; further: actives are rising curves; nearly all actives have a fitted effect of over 50% in size
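In this qHTS, NS1 from influenza A is expressed in budding yeast, where it slows growth. Cells are switched from glucose to 2% galactose medium (pH 6.0, -URA), treated with compound, and growth recovery is read at OD600.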
CHX counter – counter-screen for Shiga toxin inhibitors: cycloheximide protein synthesis inhibition. cell reporter, cycloheximide protein synthesis inhibition counterscreen. max response, %. 12% of 300,000 active. AID 2314; in the data active means max response mostly above about 13%, no sharp cut-off; inactive means mostly below about 14%; further: read at 38.3 µM for the half of the compounds with a filed dose
Each line names hits and unclear results; the compound was inactive in the other large screens. Unless noted, the call rests on the fitted dose curve; in most records, active means well fitted curve in the direction sought with a large enough effect; inconclusive means small, poorly fitted or top-dose-only effect, or another doubt; inactive means no such curve, though single readings can be large; an effect the other way counts as inactive or inconclusive.

CC(=O)N1N=C(c2cccc(NS(C)(=O)=O)c2)CC1c1ccc2c(c1)OCO2 (configuration not stated)	CHX counter 13
O=C(CSc1nnnn1C1CCCC1)N1CCOCC1	CHX counter 36
c1ccc(C[n+]2cccc(-c3cc4ccccc4[nH]3)c2)cc1	none (no result: AmpC inh detg, AmpC inh no detg, Shiga toxin inh, CHX counter)
Cc1ccc(CN2C(=O)CCC2C(=O)NCc2ccc(F)cc2)cc1 (configuration not stated)	none
CC(=O)N1SC(N)=NC1c1ccccc1 (configuration not stated)	AmpC inh detg inconclusive, Shiga toxin inh 64
Cc1cc(C(=O)COC(=O)c2ccc[nH]c2=O)c(C)n1-c1ccc(Br)cc1	Shiga toxin inh 27, CHX counter 48
C=CCOc1cccc(/C=N/NC(=O)CN2CCCCC2)c1	none
CC(/C=N/n1c(-c2ccccc2)n[nH]c1=S)=C\c1ccco1	none
O=C(NCC1CCOCC1)c1cc(COc2ccc(F)cc2F)on1	none
O=C(CNCCO)N1CCc2ccccc21	none
CCCCCCn1cnc2c(oc3nc4c(cc32)CCCC4)c1=O	CHX counter 12
Cn1ccnc1SCC(=O)Nc1ccc(Cl)cn1	CHX counter 23 (no result: NS1 inh)
O=C(CSc1nnnn1C1CCCC1)NCCc1ccccc1	AmpC inh detg inconclusive, Shiga toxin inh 49, CHX counter 23
N/C(=N\OC(=O)c1ccccc1Cl)c1ccccc1	Shiga toxin inh 70, CHX counter 35
COC(=O)c1ccc(COC(=O)CCc2nc(-c3ccccc3)c(-c3ccccc3)o2)cc1	AmpC inh detg inconclusive
Cc1ccc(C)c(OCCC(=O)Nc2ccccc2C(=O)NC2CC2)c1	none (no result: AmpC inh detg, Shiga toxin inh, NS1 inh, CHX counter)
CC1CCN(CCNC(=O)C2CCCN(S(=O)(=O)c3cccc4nsnc34)C2)CC1 (configuration not stated)	none
COCCn1c(C)cc(C(=O)CSc2nc3ccccc3o2)c1C	Shiga toxin inh 120, CHX counter 51
CC(=O)Nc1ccc(C(=O)N/N=C/C2CC3C=CC2C3)cc1 (configuration not stated)	none (no result: NS1 inh)
COc1cccc(C2=NN(C(C)=O)C(c3cccs3)C2)c1 (configuration not stated)	CHX counter 20.9
O=C(Cc1nc2ccccc2[nH]1)c1ccc(Br)cc1	Shiga toxin inh 76, CHX counter 28 (no result: NS1 inh)
O=C(NN1CCOCC1)c1ccc(Cl)c([N+](=O)[O-])c1	AmpC inh detg inconclusive, Shiga toxin inh 61.5, CHX counter 26.6
Cc1ccc2cccc(NC(=O)c3ccc(C#N)cc3F)c2n1	none (no result: AmpC inh no detg, Shiga toxin inh, NS1 inh, CHX counter)
CCn1c(SCC(=O)Nc2ccc(F)cc2)nnc1-c1cnccn1	none
C/C(=N\NC(=O)C1CC1)c1ccc(Cl)cc1	none
O=c1cnnc(N/N=C/c2c[nH]c3ccccc23)[nH]1	none (no result: NS1 inh)
CCN(CC(=O)Nc1c(F)cccc1F)C(=O)CCCc1c[nH]c2ccccc12	none
Cc1ccc(/C=C2\CCC(C3CCCC3)C2=O)cc1 (configuration not stated)	Shiga toxin inh 61, CHX counter 56
Cc1nonc1CN(C)C(=O)c1cc(COc2ccc(F)cc2Cl)on1	Shiga toxin inh 58, CHX counter 46
CC(=O)c1cc(C#N)c(SCc2ccccc2)nc1C	AmpC inh detg inconclusive, CHX counter 32
Cc1ccccc1NC(=O)c1ccccc1O	CHX counter 24
CCOC(=O)c1c(NC(C)=O)c2c3c(sc2n1Cc1ccc(Cl)cc1)CCCC3	none (no result: AmpC inh no detg, Shiga toxin inh, NS1 inh, CHX counter)
CC(=O)OC(C(=O)Nc1nccs1)c1ccccc1 (configuration not stated)	none
CC(/C=C/c1ccc2c(c1)OCO2)=N\NC(=O)C(O)c1ccccc1 (configuration not stated)	none
Oc1ccccc1-c1cc(-c2ccccc2)no1	Shiga toxin inh active, CHX counter 47.3
Cc1ccc(OCCn2cc(/C=N/NC(=O)c3ccncc3)c3ccccc32)cc1	none
Cc1ccc(Cn2nc(C)cc2C(=O)Nc2ccccc2Cl)cc1	Shiga toxin inh 147, CHX counter 59
COC(=O)c1ccc(NC(=O)c2cccc(C)c2)cc1	CHX counter 19
Cc1ccc(S(=O)(=O)NC(=O)c2cc(C)n(-c3ccccc3)c2C)cc1	none
NC(=O)c1ccc(C(F)(F)F)n(Cc2ccc(Cl)cc2)c1=O	CHX counter 25
CC(=O)N1CCc2c(sc3c2c(=O)n(Cc2ccccc2)c(=O)n3Cc2ccccc2Cl)C1	none (no result: AmpC inh no detg, Shiga toxin inh, NS1 inh, CHX counter)
CCOc1ccc(Nc2ncnc3c2cnn3C)cc1	CHX counter 16
CC(C)CNC(=O)COC(=O)c1c2c(nc3ccccc13)/C(=C/c1cccs1)CC2	Shiga toxin inh 56, CHX counter 25
Cc1cc(C)c(S(=O)(=O)N2CCOC2CNC(=O)C(=O)NCCCN2CCOCC2)c(C)c1 (configuration not stated)	Shiga toxin inh 80, CHX counter 35
CC(=O)Cn1cnc2sc(-c3ccccc3)cc2c1=O	Shiga toxin inh 36, CHX counter 39
CCN(CC)c1ccc(/C=C/c2nc3ccccc3s2)cc1	Shiga toxin inh 127, CHX counter 40
Cc1cccc(Nc2ccccc2C(=O)OCC(=O)NCc2ccco2)c1C	none
O=C(CCn1c(=O)c2cccn2c2cccnc21)NCc1ccccc1Br	none (no result: AmpC inh no detg, Shiga toxin inh, NS1 inh, CHX counter)
O=C(COc1ccc(-c2ccccc2)cc1)NNC(=O)Nc1ccc(F)cc1F	none
CCSc1nnc(NC(=O)c2ccccc2C)s1	Shiga toxin inh 125, CHX counter 36 (no result: NS1 inh)
C(=N\Nc1ccccn1)/c1c[nH]c2ccccc12	Shiga toxin inh 89, CHX counter 30
CC1CCCC(C)N1C(=O)COc1ccc(F)cc1 (configuration not stated)	CHX counter 26
O=C(C[n+]1cccc2ccccc21)c1ccc(Br)cc1	AmpC inh detg inconclusive
O=C(CCl)Oc1ccc2occ(C(=O)c3cccs3)c2c1	AmpC inh detg inconclusive, CHX counter 39.3
Cc1ccc(C(C(=O)NCC2CCCO2)N(C(=O)c2snc(C(N)=O)c2N)c2ccc(C)c(C)c2)o1 (configuration not stated)	AmpC inh detg inconclusive
O=C(c1ccccc1)c1nnc(-c2ccccc2F)o1	Shiga toxin inh 68.7, CHX counter 44.7
Cc1nn(C)c2c1c(C(F)(F)F)cc(=O)n2Cc1cccc(Br)c1	none (no result: AmpC inh no detg, Shiga toxin inh, NS1 inh, CHX counter)
COc1nccnc1NS(=O)(=O)c1ccc(N/C=C2\CCCCC2=O)cc1	none (no result: NS1 inh)
CCCCOc1ccc(C(=O)NCc2ccccn2)cc1	AmpC inh detg inconclusive, CHX counter 20.9
O=C(c1ccc2oc(CCc3ccccc3)nc2c1)N1CC[C@H](O)C1	Shiga toxin inh 85, CHX counter 38
Cc1nc(NC(=O)c2ccc(F)cc2)sc1C(=O)Nc1ccc2c(c1)CCC2	none
CCc1ccc(C(=O)c2cn(Cc3ccccc3)c3cc(OC)c(OC)cc3c2=O)cc1	none (no result: AmpC inh no detg, Shiga toxin inh, NS1 inh, CHX counter)
O=C(CSCc1ccccc1F)NCc1ccccc1	CHX counter 44 (no result: NS1 inh)
Cc1ccc(CN(C)C(=O)c2cc(COc3cccc(C(F)(F)F)c3)on2)o1	none
COc1ccc(CCNC(=O)c2cnc(C)cn2)cc1	none
